Laboratory results reported in PubChem BioAssay.
For part of these data: Results with a measured potency or affinity are listed apart. Active and inactive are the calls of the source. Unless noted, no rule for the calls is given here.

Columns and labels:
[1] = antimalarial activity against Dd2 strain (AID 2302;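 active = growth inhibition above 50% at the single 2 µM test dose, taken to imply half-maximal potency below 2 µM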;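 also: 0% = DMSO untreated growth and 100% = chloroquine plus artemisinin killed control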); details: P. falciparum Dd2 in RBCs, LDH growth readout, 72 h; at 2 µM; stronger effect = higher value
[2] = HepG2 cytotoxicity, primary screen, cytotoxicity control for P. falciparum antimalarial project, cell-based, ATP luminescence (AID 2303;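 active = inhibition above 50%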;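 also: 0% = DMSO wells and 100% = digitonin-killed cells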); details: HepG2 viability, 24-48 h, at 10 µM, stronger effect = higher value
[3] = target: L-lactate dehydrogenase (Plasmodium falciparum (isolate CDC / Honduras)) (UniProt Q27743); assay: PfLDH activity inhibition – cell lysate, 3D7 strain, counter-screen for P. falciparum growth inhibition project (AID 2304);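 also: 0% = vehicle and 100% = reference inhibitor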; details: P. falciparum 3D7 crude extract, LDH APAD/NBT absorbance; at 2 µM; stronger effect = higher value
[4] = inhibition of 3D7 malaria parasite growth – strain 3D7 (AID 2306);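 also: 0% = DMSO wells and 100% = chloroquine plus artemisinin control wells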; details: P. falciparum 3D7 erythrocytic growth, LDH absorbance, 72 h; at 2 µM; stronger effect = higher value
[5] = target: Calcium-dependent protein kinase 1 (Plasmodium falciparum (isolate 3D7)) (UniProt P62344); assay: PfCDPK1 kinase inhibitors, biochemical, TCAMS library (AID 1159585; cut-off not given, nearly all actives have IC50 up to about 0.98 µM;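 also: inhibitors leave more ATP so luminescence rises with inhibition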); details: recombinant PfCDPK1, Kinase-Glo ATP depletion luminescence
[6] = target: Plasmodium falciparum protein kinase 6 (PK6, PF3D7_1337100) (UniProt Q8IDW1); assay: PfPK6 kinase inhibitors, biochemical, TCAMS library (AID 1159586); details: recombinant PfPK6, Kinase-Glo ATP depletion luminescence
[7] = target: Protein kinase 7 (PK7), Plasmodium falciparum 3D7 (PF3D7_0213400) (UniProt Q7YTF7); assay: inhibition of Plasmodium PK7 catalytic activity – biochemical, TCAMS antimalarial set, Kinase-Glo luminescence (AID 1159587); details: recombinant PfPK7, Kinase-Glo ATP depletion luminescence
[8] = target: Calcium-dependent protein kinase 4 (Plasmodium falciparum (isolate 3D7)) (UniProt Q8IBS5); assay: PfCDPK4 kinase inhibitors, biochemical, TCAMS library (AID 1159588; cut-off not given, nearly all actives have IC50 up to about 0.91 µM); details: recombinant PfCDPK4, Kinase-Glo ATP depletion luminescence
Calcium-dependent protein kinase 4 (Plasmodium falciparum (isolate 3D7)), sequence (Q8IBS5 whole entry, looked up): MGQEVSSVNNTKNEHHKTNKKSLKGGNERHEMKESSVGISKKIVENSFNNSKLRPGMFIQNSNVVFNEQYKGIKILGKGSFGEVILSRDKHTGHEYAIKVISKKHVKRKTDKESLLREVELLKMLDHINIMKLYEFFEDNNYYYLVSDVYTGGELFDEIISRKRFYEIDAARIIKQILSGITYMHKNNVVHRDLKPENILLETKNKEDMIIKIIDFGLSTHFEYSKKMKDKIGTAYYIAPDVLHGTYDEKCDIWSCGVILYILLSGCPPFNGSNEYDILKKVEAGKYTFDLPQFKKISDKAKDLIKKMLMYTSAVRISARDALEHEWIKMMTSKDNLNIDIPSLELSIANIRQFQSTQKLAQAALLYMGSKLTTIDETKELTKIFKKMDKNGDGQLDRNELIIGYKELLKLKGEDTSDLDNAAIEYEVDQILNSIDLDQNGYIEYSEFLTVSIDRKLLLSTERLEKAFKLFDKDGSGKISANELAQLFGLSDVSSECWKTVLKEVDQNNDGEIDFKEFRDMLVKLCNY

Protein kinase 7 (PK7), Plasmodium falciparum 3D7 (PF3D7_0213400), sequence (Q7YTF7 1-343): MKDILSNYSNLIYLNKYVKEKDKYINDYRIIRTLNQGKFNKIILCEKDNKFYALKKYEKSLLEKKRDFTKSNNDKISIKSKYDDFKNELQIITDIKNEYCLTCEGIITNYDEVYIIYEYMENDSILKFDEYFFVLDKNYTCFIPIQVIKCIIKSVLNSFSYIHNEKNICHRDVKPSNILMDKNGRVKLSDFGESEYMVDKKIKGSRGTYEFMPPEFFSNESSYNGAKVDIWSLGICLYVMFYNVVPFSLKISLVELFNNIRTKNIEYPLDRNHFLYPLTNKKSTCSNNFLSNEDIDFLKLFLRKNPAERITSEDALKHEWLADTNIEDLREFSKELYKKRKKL
L-lactate dehydrogenase (Plasmodium falciparum (isolate CDC / Honduras)), sequence (Q27743 whole entry, looked up): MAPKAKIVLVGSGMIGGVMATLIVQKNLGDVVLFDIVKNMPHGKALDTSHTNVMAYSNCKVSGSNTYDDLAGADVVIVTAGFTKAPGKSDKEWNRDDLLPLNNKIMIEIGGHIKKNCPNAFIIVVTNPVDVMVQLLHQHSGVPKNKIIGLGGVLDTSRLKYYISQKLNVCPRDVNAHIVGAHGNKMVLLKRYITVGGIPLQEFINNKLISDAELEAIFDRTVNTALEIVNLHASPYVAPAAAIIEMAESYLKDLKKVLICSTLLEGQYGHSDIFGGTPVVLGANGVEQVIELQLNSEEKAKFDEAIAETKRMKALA
Calcium-dependent protein kinase 1 (Plasmodium falciparum (isolate 3D7)), sequence (P62344 whole entry, looked up): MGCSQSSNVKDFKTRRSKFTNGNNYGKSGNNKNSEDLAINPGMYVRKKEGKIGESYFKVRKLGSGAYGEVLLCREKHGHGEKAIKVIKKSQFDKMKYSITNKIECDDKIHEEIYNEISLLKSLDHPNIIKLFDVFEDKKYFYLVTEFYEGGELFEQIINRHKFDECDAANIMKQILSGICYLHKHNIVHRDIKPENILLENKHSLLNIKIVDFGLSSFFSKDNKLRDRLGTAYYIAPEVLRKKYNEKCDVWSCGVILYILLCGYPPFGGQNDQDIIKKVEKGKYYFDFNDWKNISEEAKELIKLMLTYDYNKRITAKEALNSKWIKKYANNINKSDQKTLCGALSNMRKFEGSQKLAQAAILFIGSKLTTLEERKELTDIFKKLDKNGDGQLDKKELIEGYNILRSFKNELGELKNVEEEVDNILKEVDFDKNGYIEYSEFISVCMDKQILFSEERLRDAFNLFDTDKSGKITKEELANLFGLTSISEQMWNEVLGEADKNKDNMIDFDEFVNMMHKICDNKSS
Plasmodium falciparum protein kinase 6 (PK6, PF3D7_1337100), sequence (Q8IDW1 1-305): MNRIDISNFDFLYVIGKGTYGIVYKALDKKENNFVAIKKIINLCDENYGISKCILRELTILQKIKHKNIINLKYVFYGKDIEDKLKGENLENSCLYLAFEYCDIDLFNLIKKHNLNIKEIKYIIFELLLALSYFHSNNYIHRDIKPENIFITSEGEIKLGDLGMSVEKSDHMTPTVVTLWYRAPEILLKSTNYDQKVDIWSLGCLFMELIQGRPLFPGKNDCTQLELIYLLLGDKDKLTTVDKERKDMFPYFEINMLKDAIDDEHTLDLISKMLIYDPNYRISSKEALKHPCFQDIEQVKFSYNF

c1ccc(Oc2ccc(Nc3ccnc(Nc4ccc(CN5CCOCC5)cc4)n3)cc2)cc1
inactive: growth inhibition [1] 38% | inhibition [2] 46% | inhibition [3] -4% | outcome [5] | outcome [6] | outcome [7] | outcome [8]
active: growth inhibition [4] 92%

O=C(NCCCCCN1CCC(c2c[nH]c3ccccc23)CC1)c1ccc(-c2ccccc2)nc1
inactive: growth inhibition [1] 13% | inhibition [2] 43% | inhibition [3] 1% | outcome [5] | outcome [6] | outcome [7] | outcome [8]
active: growth inhibition [4] 87%

CCNc1cc(C(=O)N[C@@H](Cc2ccccc2)[C@H](O)CNC(C)Cc2cccc(Cl)c2)cc(N2CCCCS2(=O)=O)c1 (stereo partly drawn)
inactive: inhibition [2] -6% | inhibition [3] 1% | outcome [5] | outcome [6] | outcome [7] | outcome [8]
active: growth inhibition [1] 77% | growth inhibition [4] 98%

CN1CCN(c2cc3c(cc2Cl)CCN3C(=O)Cc2ccc(NC(=O)Nc3cccc4ccccc34)cc2)CC1
active: growth inhibition [4] 92%
inactive: growth inhibition [1] 18% | inhibition [2] 12% | inhibition [3] -11% | outcome [5] | outcome [6] | outcome [7] | outcome [8]

CC1CN(S(=O)(=O)c2ccc(NC(=O)c3cc(-c4ccccc4O)n[nH]3)cc2)CC(C)O1 (stereo not drawn)
active: growth inhibition [1] 93% | growth inhibition [4] 97%
inactive: inhibition [2] 21% | inhibition [3] 1% | outcome [5] | outcome [6] | outcome [7] | outcome [8]

O=C(Nc1ccc2c(c1)CCN(C1CCC1)CC2)c1ccc(-c2cn3ccccc3n2)cc1
active: growth inhibition [4] 102%
inactive: growth inhibition [1] 42% | inhibition [2] 13% | inhibition [3] 2% | outcome [5] | outcome [6] | outcome [7] | outcome [8]

NC(=O)c1ccsc1NC(=O)CNC(c1ccccc1)c1ccccc1
inactive: growth inhibition [1] 37% | inhibition [2] 8% | inhibition [3] 3% | outcome [5] | outcome [6] | outcome [7] | outcome [8]
active: growth inhibition [4] 88%

NCC1CCCN1Cc1ccc(-c2cccc(-c3nc4ccc(F)cc4[nH]3)c2)cc1 (stereo not drawn)
inactive: growth inhibition [1] 31% | inhibition [2] 38% | inhibition [3] 4% | outcome [5] | outcome [6] | outcome [7] | outcome [8]
active: growth inhibition [4] 100%

COc1cccc(CCc2c(CCNCCCCCCNCCc3ccccc3)ccc(OC)c2OC)c1
active: growth inhibition [1] 69% | inhibition [2] 100% | growth inhibition [4] 100%
inactive: inhibition [3] 6% | outcome [5] | outcome [6] | outcome [7] | outcome [8]

O=C(Cc1cccnc1)Nc1cccc(-c2cccc(-c3nc4ccc(C(F)(F)F)cc4[nH]3)c2)c1
active: growth inhibition [4] 99%
inactive: growth inhibition [1] 38% | inhibition [2] 42% | inhibition [3] -7% | outcome [5] | outcome [6] | outcome [7] | outcome [8]

NC(=O)c1cc2nc(Nc3ccc(F)cc3)nc(Nc3ccc(S(N)(=O)=O)cc3)c2[nH]1
inactive: inhibition [2] 2% | inhibition [3] 4% | outcome [5] | outcome [6] | outcome [7] | outcome [8]
active: growth inhibition [1] 99% | growth inhibition [4] 101%

Cc1[nH]c(C)c(-c2ccc(-c3ccccc3)nc2)c(=O)c1Br
active: growth inhibition [1] 95% | growth inhibition [4] 96%
inactive: inhibition [2] -3% | inhibition [3] -1% | outcome [5] | outcome [6] | outcome [7] | outcome [8]

C=CC[C@H](NC(=O)c1ccc(NS(=O)(=O)c2ccc3nc(N)[nH]c(=O)c3c2)cc1)C(=O)OCCCC
inactive: growth inhibition [1] 2% | inhibition [3] 1% | outcome [5] | outcome [6] | outcome [7] | outcome [8]
active: inhibition [2] 61% | growth inhibition [4] 97%

COc1cccc2[nH]c(NCCCNCc3cc(Br)cc(Br)c3)nc12
inactive: growth inhibition [1] 2% | inhibition [2] 5% | inhibition [3] -8% | outcome [5] | outcome [6] | outcome [7] | outcome [8]
active: growth inhibition [4] 88%

COCCNC(=O)C1CCN(C(c2ccc(Cl)cc2)c2ccc(Cl)cc2)CC1
inactive: inhibition [2] 3% | inhibition [3] -3% | outcome [5] | outcome [6] | outcome [7] | outcome [8]
active: growth inhibition [1] 73% | growth inhibition [4] 86%

COc1cccc(-c2ccc3c(-c4cccc(NC(C)=O)c4)cnc(N)c3c2)c1
active: growth inhibition [1] 83% | inhibition [2] 71% | growth inhibition [4] 99%
inactive: inhibition [3] -6% | outcome [5] | outcome [6] | outcome [7] | outcome [8]

Oc1ccc(CCNc2nc(NCCOc3ccccc3-c3ccccc3)nc(N3CCNCC3)n2)cc1
inactive: growth inhibition [1] 17% | inhibition [2] 22% | inhibition [3] -1% | outcome [5] | outcome [6] | outcome [7] | outcome [8]
active: growth inhibition [4] 93%

CCNC(=O)N[C@@H]1CN[C@@H](C#Cc2cc3c(Nc4ccc(OCc5cccc(F)c5)c(Cl)c4)ncnc3s2)C1
inactive: growth inhibition [1] 27% | inhibition [2] -2% | inhibition [3] 0% | outcome [5] | outcome [6] | outcome [7] | outcome [8]
active: growth inhibition [4] 85%

Nc1nc2ccc(CN(C=O)c3ccc(C(=O)N[C@@H](CCC(=O)O)C(=O)O)cc3)cc2c(=O)[nH]1
inactive: inhibition [2] -5% | inhibition [3] 2% | outcome [5] | outcome [6] | outcome [7] | outcome [8]
active: growth inhibition [1] 94% | growth inhibition [4] 93%

O=C(N[C@@H](CC1CCCCC1)C(=O)NC1CCCc2ccccc21)c1ccc(O)c(-c2cccc([N+](=O)[O-])c2)c1 (stereo partly drawn)
active: growth inhibition [1] 98% | growth inhibition [4] 99%
inactive: inhibition [2] -12% | inhibition [3] 1% | outcome [5] | outcome [6] | outcome [7] | outcome [8]

Nc1ncc(OC2CCCCC2)c(N)n1
active: growth inhibition [4] 94%
inactive: growth inhibition [1] -1% | inhibition [2] -4% | inhibition [3] -1% | outcome [5] | outcome [6] | outcome [7] | outcome [8]

CCN(CC)CCN(Cc1ccc(-c2ccc(C(F)(F)F)cc2)cc1)C(=O)Cn1c(CCc2cccc(F)c2F)cc(=O)c2c1CCCC2
inactive: inhibition [3] 1% | outcome [5] | outcome [6] | outcome [7] | outcome [8]
active: growth inhibition [1] 95% | inhibition [2] 93% | growth inhibition [4] 100%

CO/C(=C\C=C\c1cc2cc(Cl)c(Cl)cc2[nH]1)C(=O)NCCCN1CCN(C2CCCCC2)CC1
inactive: inhibition [3] -3% | outcome [5] | outcome [6] | outcome [7] | outcome [8]
active: growth inhibition [1] 97% | inhibition [2] 60% | growth inhibition [4] 99%

Oc1ccc(CN2Cc3ccccc3OC3(CCN(Cc4c[nH]c5cnccc45)CC3)C2)cc1
inactive: growth inhibition [1] 3% | inhibition [2] 17% | inhibition [3] -6% | outcome [5] | outcome [6] | outcome [7] | outcome [8]
active: growth inhibition [4] 101%

c1cc(CNCCc2ccncc2)cc(-c2ccc(-c3nc4ccccc4[nH]3)cc2)c1
active: growth inhibition [1] 97% | growth inhibition [4] 99%
inactive: inhibition [2] 28% | inhibition [3] 5% | outcome [5] | outcome [6] | outcome [7] | outcome [8]

Cc1ccc(NC(=O)C(C)Sc2n[nH]c(-c3ccccc3Br)n2)cc1 (stereo not drawn)
active: growth inhibition [1] 90% | growth inhibition [4] 89%
inactive: inhibition [2] 2% | inhibition [3] -4% | outcome [5] | outcome [6] | outcome [7] | outcome [8]

Cc1cc(C)c(NC(=O)N2CCCN(CCCCCNC(=O)/C=C/c3ccc(Cl)c(Cl)c3)CC2)c(C)c1
active: growth inhibition [4] 91%
inactive: growth inhibition [1] -1% | inhibition [2] 12% | inhibition [3] 3% | outcome [5] | outcome [6] | outcome [7] | outcome [8]

Cc1ccc(NC(=O)c2ccc(CN3CCCN(CC4CCCCC4)CC3)cc2)cc1C
inactive: growth inhibition [1] 32% | inhibition [2] 38% | inhibition [3] 3% | outcome [5] | outcome [6] | outcome [7] | outcome [8]
active: growth inhibition [4] 86%

Fc1ccc(OC2CN(c3nccc(NCc4ccccc4Cl)n3)C2)cc1
active: growth inhibition [1] 99% | growth inhibition [4] 98%
inactive: inhibition [2] -2% | inhibition [3] 6% | outcome [5] | outcome [6] | outcome [7] | outcome [8]

Cc1cccc2[nH]c(-c3cccc(-c4ccc(NC(=O)N[C@@H]5C[C@H]5c5ccccc5)cc4)c3)nc12
inactive: growth inhibition [1] 49% | inhibition [2] 25% | inhibition [3] 6% | outcome [5] | outcome [6] | outcome [7] | outcome [8]
active: growth inhibition [4] 98%

c1ccc(-c2[nH]ncc2Nc2ccnc3ccccc23)nc1
inactive: inhibition [2] 36% | inhibition [3] 1% | outcome [5] | outcome [6] | outcome [7] | outcome [8]
active: growth inhibition [1] 98% | growth inhibition [4] 100%

COCCN1CCN(Cc2cccc(-c3ccc(-c4nc5ccccc5[nH]4)cc3)c2)CC1
active: growth inhibition [1] 50% | growth inhibition [4] 100%
inactive: inhibition [2] 9% | inhibition [3] 1% | outcome [5] | outcome [6] | outcome [7] | outcome [8]

CCOC(=O)c1ccc(NC(=O)Nc2ccc(Cn3ncc(N4CCCNCC4)c(Cl)c3=O)cc2)cc1
inactive: inhibition [2] 2% | inhibition [3] 2% | outcome [5] | outcome [6] | outcome [7] | outcome [8]
active: growth inhibition [1] 58% | growth inhibition [4] 88%

O=C(Nc1cccc(Cl)c1N1CCOCC1)C(Cl)(Cl)Cl
active: growth inhibition [1] 95% | growth inhibition [4] 96%
inactive: inhibition [2] 3% | inhibition [3] -3% | outcome [5] | outcome [6] | outcome [7] | outcome [8]

COc1cc(Nc2nc(N)c3cc(OC)c(OC)cc3n2)cc(OC)c1
inactive: inhibition [2] 7% | inhibition [3] 4% | outcome [5] | outcome [6] | outcome [7] | outcome [8]
active: growth inhibition [1] 102% | growth inhibition [4] 101%

Cc1ccc(NC(=O)c2cccc(C#N)c2)cc1-c1ccc(C(=O)Nc2ccncc2)cc1
inactive: inhibition [2] 38% | inhibition [3] -1% | outcome [5] | outcome [6] | outcome [7] | outcome [8]
active: growth inhibition [1] 64% | growth inhibition [4] 94%
